Drawing on PubChem BioAssay AID1347416 (National Center for Advancing Translational Sciences (NCATS), 2020), this text covers Potency for 94 compounds.

Out of some 4,100 compounds screened, about 1,600 (39%) were called active. Not shown: some 25% with an inconclusive outcome. Calls come from the whole dose curve; as a rule, active = well fitted inhibition curve with a large enough effect; inconclusive = small, poorly fitted or top-dose-only effect; inactive = no such curve, though single readings can be large or run the other way. This is one part of the list.
Potency is the fitted concentration of half-maximal effect.

The assay in a line: qHTS Validation assay for Inhibitors of Plasmodium falciparum Dd2 growth in vitro. Note: nearly all actives have a fitted effect of over 70% in size. Conditions: P. falciparum Dd2 in RBCs, SYBR Green growth, 72 h; series mostly up to 28.7 µM. The method, boiled down:
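P. falciparum Dd2-infected red blood cells (2.5% hematocrit, 0.3% parasitemia) grown 72 h at 37 °C under 5% O2 with compounds in a titration, 29 uM to 0.5 nM final. Growth read as SYBR Green-1 fluorescence after ~16 h lysis; artesunate 300 nM as positive control.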
In general terms: Quantitative high-throughput screening tests each substance at several concentrations.
Regarding `CC(C)c1ccc(NC(=O)CSc2nc(=O)n(Cc3ccccn3)c3c2CCC3)cc1`, the Potency result was “inactive”. For `O=c1c(NCCc2ccccc2)c(-c2ccccc2)c1=O`, the Potency result is “inactive”.

As for `Cc1oc2ccc(O)c(CN3CCN(Cc4ccccc4)CC3)c2c1C(=O)Nc1cccc(Cl)c1C`, the Potency was 596 nM (active). On to `COc1ccc(C2Cn3nnc(C(=O)NCc4ccc(F)cc4Cl)c3CO2)cc1` (centres undefined), for which the Potency result was “inactive”. `Cc1ccc(Cl)cc1NC(=O)c1cc2ccccc2cc1O`: the Potency was 1500 nM (active).

`C1CCC(CNc2c3c(nc4nnnn24)CCCC3)CC1`: the Potency was 13300 nM (active). Take `CCOc1cc(C(=O)N2CCc3c([nH]c4ccccc34)C2c2ccccc2)cc(OCC)c1OCC` (centres undefined): the Potency was 7500 nM (active). On to `CCOC(=O)c1cc(C)n(CC2CCC(C(=O)Nc3cccc(Cl)c3)CC2)c1C` (centres undefined), for which the Potency is 8410 nM (active). Then `COc1ccc(C(=O)N2CCOCC3(CN(Cc4ccccc4)C3)C2)c(OC)n1`, with “inactive”.

As to `NS(=O)(=O)c1ccc(N/N=C/c2cn(-c3ccccc3)nc2-c2cccs2)cc1`, the Potency was 335 nM (active). `CCOc1ccc(-c2cc3c(=O)n(CCNC(=O)c4cccc(C#N)c4)ccn3n2)cc1`: the Potency entry is “inactive”. Turning to `CC(C)CCNC(=O)c1ccc2c(c1)CC(=O)N2Cc1ccccc1`, the Potency result is “inactive”. As for `CC(C)CCN1CCC(N2CCN(S(=O)(=O)c3ccc4c(c3)CCCC4)CC2)C1=O` (centres undefined), the Potency was 9440 nM (active). For `CCNc1nc(NC(C)(C)C)nc(N2CCCC2)n1`, the Potency is 2370 nM (active). Consider `Oc1ccccc1CN1CC(CNc2cccnc2)C2(C1)CN(c1ccccc1)C2` (centres undefined), for which the Potency was 10900 nM (active). `COCC(C)n1c(C)cc(C(=O)CSc2nnc(Nc3ccccc3F)s2)c1C` (centres undefined): the Potency was 2990 nM (active). On to `CCCCNC(=O)c1onc(CSc2nc3ccccc3[nH]2)c1C(=O)NCCCC`, for which the Potency was 5310 nM (active). In the case of `COCc1nc(C2CC(NC(=O)c3cc(-c4ccsc4)n[nH]3)C2)cc(=O)[nH]1` (centres undefined) it was “inactive”; in that of `CCOC(=O)Cc1csc(NC(=S)NC(=O)c2ccc(C)cc2)n1`, “inactive”. For the compound `CC(C)(C)c1ccc(C(=O)N2CCC3(C2)NC(=O)N(Cc2ccc(Cl)cc2)C3=O)cc1` (centres undefined), the Potency result was “inactive”.

Take `CS(=O)(=O)N(C1CC1)C1CCOC2(CCN(C(=O)C3(c4ccccc4)CC3)CC2)C1` (centres undefined): the Potency result was “inactive”. In the case of `O=C(O)c1ccc(N/N=C/c2cn(-c3ccccc3)nc2-c2cccs2)cc1`, the Potency was 2660 nM (active).

On to `COc1cc2ccccc2cc1C(=O)N1CC(C)CC(C)C1` (centres undefined), for which the Potency was 2370 nM (active). Take `O=C(NC1CCCN(c2cc(-c3ccc(Cl)cc3)[nH]n2)C1)c1ccc(Br)o1` (centres undefined): the Potency entry is “inactive”. For `O=C1NC(=S)S/C1=C\C=C\c1ccc([N+](=O)[O-])o1`, the Potency is 5310 nM (active).

`Cc1ccc(NC(=O)N2CCC(N3C(=O)C4(CCCCC4)C3c3ccncc3)CC2)cc1C` (centres undefined): the Potency is 7500 nM (active). For the compound `CCc1ccc(CNC(=O)C2CCN(c3cc(C(F)(F)F)nc(C)n3)CC2)cc1`, the Potency entry is “inactive”. As to `Cc1ccc(CN2CCNC(=O)C2CC(=O)N(CC(C)C)CC(C)C)cc1` (centres undefined), the Potency entry was “inactive”.

Consider `CN1N=C(C(=O)N2CCc3c([nH]c4ccccc34)C2c2ccccc2Cl)CCC1=O` (centres undefined), for which the Potency was 5310 nM (active). As to `O=c1c(-c2ccc(Br)cc2)coc2c(CN3CCCCC3)c(O)ccc12`, the Potency was 2110 nM (active).

Regarding `CNC(=O)c1ccsc1NC(=O)CCS(=O)(=O)c1ccccc1`, the Potency entry was “inactive”. Regarding `COc1ccc(-c2nc3c(c(SCc4ccc(Br)cc4)n2)Cc2c(CO)cnc(C)c2O3)cc1`, the Potency is 66.8 nM (active). As to `c1cncc(-c2nnc(-c3cccnc3)nn2)c1`, the Potency result was “inactive”.

With `Cc1nc2c(c(-c3ccc(Cl)cc3)n1)CCN(C(=O)c1ccc(C(F)(F)F)cc1)CC2`, the Potency result was “inactive”.

As for `Cc1ccccc1NC(=O)c1c(NC(=O)c2ccco2)sc2c1CCC(C(C)(C)C)C2` (centres undefined), the Potency was 13300 nM (active). Then `Cc1cn2nc(C(=O)N3CCC(C(=O)NCc4cccnc4)CC3)cc2c(=O)[nH]1`, with “inactive”; and `COCCN1C(=O)CCC2(CNC(=O)CCc3nc4ccccc4[nH]3)CCCC=C12` (centres undefined), with “inactive”. Turning to `CCc1cc2c(=O)c(-c3cnn(-c4ccccc4)c3)c(C)oc2c(CN2CCCCC2)c1O`, the Potency is 1330 nM (active). Then `CCCc1noc(-c2ccn3c(CNC(=O)C(C)Oc4ccccc4)nnc3c2)n1` (centres undefined), with “inactive”. Then `CC1CCCN(Cc2c(O)ccc3c(=O)c(-c4ccc(Cl)cc4)coc23)C1` (centres undefined), with 1880 nM (active); and `CC1CCCN(Cc2c(O)ccc3c(=O)c(-c4ccccc4Cl)c(C(F)(F)F)oc23)C1` (centres undefined), with 842 nM (active); and `Cc1oc2c(CN3CCCCC3)c(O)ccc2c(=O)c1-c1ccc(Cl)cc1`, with 5310 nM (active).

Turning to `Cc1cc2nc(/C=C/c3nc4cc(C)c(C)cc4[nH]3)[nH]c2cc1C`, the Potency result was “inactive”.

`CC1CC(C)CN(C(=O)c2ccc3ccccc3c2)C1` (centres undefined): the Potency is 2370 nM (active). Then `COc1cc2ccccc2cc1C(=O)N1CCCC(C(F)(F)F)C1` (centres undefined), with 5310 nM (active).

As to `COc1cccc(NC(=O)CSc2nc(=O)[nH]c3c2CCCC3)c1`, the Potency entry was “inactive”. Turning to `CCN1CCN(Cc2c(O)ccc3c(=O)c(Oc4ccccc4Cl)c(C(F)(F)F)oc23)CC1`, the Potency was 596 nM (active). Then `CC1CCN(Cc2c(O)ccc3c(=O)c(Oc4ccccc4Cl)c(C(F)(F)F)oc23)CC1`, with 1330 nM (active); and `CC1CCCN(Cc2c(O)ccc3c(=O)c(-c4ccc(Cl)cc4)c(C(F)(F)F)oc23)C1` (centres undefined), with 842 nM (active). `CCOC(=O)c1c(NC(=O)C[n+]2ccc(N(C)C)cc2)sc(C)c1C`: the Potency is 1330 nM (active). In the case of `Cc1ccc(OC2(C(=O)NC(C)c3nn[nH]n3)CCNCC2)cc1` (centres undefined) it was “inactive”; in that of `Cc1nccn1CC(=O)N1C[C@@H](COCC2CC2)[C@H](c2ccncc2)C1`, “inactive”; in that of `O=C(Nc1cc(Cl)ccc1O)c1cc2nc(-c3ccc4c(c3)OCO4)cc(C(F)(F)F)n2n1`, 2660 nM (active). As to `COc1cc(NC(=O)Cn2ncc3c(=O)oc4ccccc4c32)cc(OC)c1OC`, the Potency is 2660 nM (active). In the case of `O=C(O)c1ccc(S(=O)(=O)N(Cc2cccs2)CC2CCCO2)cc1` (centres undefined) it was “inactive”; in that of `COc1ccc(CC(=O)NCc2cc(C)cc3c(C)c(C)[nH]c23)c(OC)c1`, 8410 nM (active); in that of `COc1ccc(-c2cc3c(=O)n(CCNC(=O)c4ccc(OC)cc4OC)ccn3n2)cc1`, “inactive”.

As for `COc1ccc2c(c1)c(=O)c(S(=O)(=O)c1ccc(F)cc1)cn2CC(=O)Nc1ccc(C)cc1C`, the Potency entry was “inactive”.

`Cc1cccc(OCC(=O)N2CCC(c3n[nH]c(=O)n3-c3ccccc3)CC2)c1`: the Potency entry is “inactive”. For the compound `O=C(NCC1CCCCC1)c1cc2ccccc2cc1O`, the Potency is 9440 nM (active). As to `O=C(c1ccsc1)N1CCCCCC1c1nc(-c2cccnc2)no1` (centres undefined), the Potency entry is “inactive”. `CN(C)c1cc[n+](CC(=O)c2ccc(Br)cc2)cc1`: the Potency is 7500 nM (active). Regarding `Oc1ccccc1-c1cc(C2=CCOCC2)c2cncn2c1`, the Potency was 9680 nM (active). Turning to `Cc1oc2ccc(O)c(CN3CCCCCC3)c2c1C(=O)Nc1cccc(Cl)c1C`, the Potency was 842 nM (active). Regarding `CCOc1cccc(C2c3[nH]c4ccccc4c3CCN2C(=O)CSCc2ccc(F)cc2)c1` (centres undefined), the Potency is 15000 nM (active). On to `COc1ccccc1NC(=O)c1nn(C)c2c1CS(=O)(=O)c1ccccc1-2`, for which the Potency entry was “inactive”. On to `CN1CCCN(C(=O)C2CCCO2)c2ccccc21` (centres undefined), for which the Potency result was “inactive”. For `Cc1cc(/C(N)=N/OC(=O)c2ccccc2Cl)no1`, the Potency entry is “inactive”. Take `CCN(c1ccccc1)S(=O)(=O)c1ccc(NC(=O)c2cc(=O)c3cc(C)ccc3o2)cc1`: the Potency result was “inactive”. Consider `Oc1ccccc1-c1cc(-c2cccnc2)c2cncn2c1`, for which the Potency was 1720 nM (active).

`Cc1nc(CCNC(=O)C2CC2)no1`: the Potency entry is “inactive”. Turning to `CCN(CC)CCOC(=O)c1ccc(NC(=O)c2cc3c(=O)n(CC)c4ccccc4c3s2)cc1`, the Potency was 2660 nM (active).

For the compound `CCn1cc(CN2CC(Oc3ccc(-c4noc(-c5ccncc5)n4)cc3)C2)cn1`, the Potency is 13300 nM (active). As to `COc1ccc(-c2c(C)nn3c(N)c(C#N)cnc23)cc1OC`, the Potency was 1680 nM (active). As to `COCCN1CCCCCC(O)c2cc(C(=O)NCCc3ccccc3)ccc21` (centres undefined), the Potency entry is “inactive”. For `CC(C)c1ccc(CN2CC(CNc3cccnc3)C3(C2)CN(c2ccccc2)C3)cc1` (centres undefined), the Potency is 4850 nM (active). In the case of `CCOc1c(OC)cccc1-c1nc2ccc(-c3ccc(OC)c(OC)c3OC)cc2o1` it was “inactive”; in that of `COc1ccc(-c2cn(C)c(=O)n3cc(COc4ccc(Cl)cc4)nc23)cn1`, “inactive”; in that of `Cc1ccc2oc(=O)c3cnn(CC(=O)Nc4cccc(C(F)(F)F)c4)c3c2c1`, 2660 nM (active). As for `O=C(COc1ccc(Cl)cc1)N1C[C@@H](CO)[C@H](c2ccccn2)C1`, the Potency result is “inactive”. Turning to `CC1(COc2cccnc2)COc2ccc(C(=O)NCc3ccc(F)cc3)cc2N1` (centres undefined), the Potency result was “inactive”. For the compound `CCOc1ccc(NC(=O)c2cc3ccccc3cc2O)cc1`, the Potency was 5310 nM (active).

On to `CCc1noc(-c2ccn3c(CNC(=O)Cc4ccccc4OC)nnc3c2)n1`, for which the Potency result was “inactive”. On to `O=C(c1cccc(Cl)c1)N1CCC(c2nn(Cc3ccccc3)c(=O)[nH]2)CC1`, for which the Potency entry was “inactive”.

For `COc1ccc2nc3cc(Cl)ccc3c(Nc3cc(C(C)C)c(O)cc3C)c2c1`, the Potency was 266 nM (active). In the case of `COc1ccc(NC(=O)c2c(C)oc3ccc(O)c(CN4CCN(Cc5ccccc5)CC4)c23)cc1`, the Potency is 2660 nM (active). As for `COc1ccc(C(=O)N[C@@H]2CCC[C@@H]2C(=O)NCCCN(C)C)cn1`, the Potency result was “inactive”. Turning to `COCc1noc(CC2CCOC3(CCN(C(=O)c4c[nH]c5ccccc45)CC3)C2)n1` (centres undefined), the Potency entry was “inactive”. Then `Cc1ccc(S(=O)(=O)Nc2ccc(-c3cn4ccc(C)cc4n3)cc2)cc1`, with 6680 nM (active).

As for `CCCCn1cc(S(=O)(=O)c2ccc(Cl)cc2)c(=O)c2cc(F)c(N3CCCCC3)cc21`, the Potency was 15000 nM (active). In the case of `O=C(NC[C@H]1O[C@H](Cc2cc(CN3CCNCC3)on2)CC[C@@H]1O)c1ccccc1F` it was “inactive”. Consider `CCc1nc(CN(C)C(C(=O)O)c2ccc(C(C)(C)C#N)cc2)no1` (centres undefined), for which the Potency entry was “inactive”. Consider `Clc1cnccc1CN1CC(CNc2ccccc2)C2(C1)CN(c1ccccc1)C2` (centres undefined), for which the Potency is 13700 nM (active). Regarding `CC1CCCN(Cc2c(O)ccc3c(=O)c(Oc4ccccc4Cl)c(C(F)(F)F)oc23)C1` (centres undefined), the Potency is 2110 nM (active).
